Results: PubChem BioAssay
Unmarked numbers belong to inactive results. For some of these results: Results with a measured potency or affinity are listed apart. Calls of active or inactive are those of the source. Unless noted, the rule behind the calls is not given here.

Key:
[1] = antimalarial activity against Dd2 strain (AID 2302;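 active = growth inhibition above 50% at the single 2 µM test dose, taken to imply half-maximal potency below 2 µM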;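 note: 0% = DMSO untreated growth and 100% = chloroquine plus artemisinin killed control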); conditions: P. falciparum Dd2 in RBCs, LDH growth readout, 72 h; at 2 µM; active compounds read high
[2] = human hepatoma cell viability loss – ATP luminescence, cytotoxicity control for P. falciparum antimalarial project, primary screen (AID 2303;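 active = inhibition above 50%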;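 note: 0% = DMSO wells and 100% = digitonin-killed cells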); conditions: HepG2 viability, 24-48 h, at 10 µM, active compounds read high
[3] = biological target: L-lactate dehydrogenase (Plasmodium falciparum (isolate CDC / Honduras)) (UniProt Q27743); assay: PfLDH activity inhibition – cell lysate, 3D7 strain, counter-screen for P. falciparum growth inhibition project (AID 2304);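 note: 0% = vehicle and 100% = reference inhibitor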; conditions: P. falciparum 3D7 crude extract, LDH APAD/NBT absorbance; at 2 µM; active compounds read high
[4] = inhibition of 3D7 malaria parasite growth – strain 3D7 (AID 2306);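 note: 0% = DMSO wells and 100% = chloroquine plus artemisinin control wells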; conditions: P. falciparum 3D7 erythrocytic growth, LDH absorbance, 72 h; at 2 µM; active compounds read high
[5] = biological target: Calcium-dependent protein kinase 1 (Plasmodium falciparum (isolate 3D7)) (UniProt P62344); assay: PfCDPK1 kinase inhibitors, biochemical, TCAMS library (AID 1159585; cut-off not given, nearly all actives have IC50 up to about 0.98 µM;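 note: inhibitors leave more ATP so luminescence rises with inhibition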); conditions: recombinant PfCDPK1, Kinase-Glo ATP depletion luminescence
[6] = biological target: Plasmodium falciparum protein kinase 6 (PK6, PF3D7_1337100) (UniProt Q8IDW1); assay: PfPK6 kinase inhibitors, biochemical, TCAMS library (AID 1159586); conditions: recombinant PfPK6, Kinase-Glo ATP depletion luminescence
[7] = biological target: Protein kinase 7 (PK7), Plasmodium falciparum 3D7 (PF3D7_0213400) (UniProt Q7YTF7); assay: inhibition of Plasmodium PK7 catalytic activity – biochemical, TCAMS antimalarial set, Kinase-Glo luminescence (AID 1159587); conditions: recombinant PfPK7, Kinase-Glo ATP depletion luminescence
[8] = biological target: Calcium-dependent protein kinase 4 (Plasmodium falciparum (isolate 3D7)) (UniProt Q8IBS5); assay: PfCDPK4 kinase inhibitors, biochemical, TCAMS library (AID 1159588; cut-off not given, nearly all actives have IC50 up to about 0.91 µM); conditions: recombinant PfCDPK4, Kinase-Glo ATP depletion luminescence
Sequence of Calcium-dependent protein kinase 4 (Plasmodium falciparum (isolate 3D7)) (Q8IBS5 whole entry, looked up): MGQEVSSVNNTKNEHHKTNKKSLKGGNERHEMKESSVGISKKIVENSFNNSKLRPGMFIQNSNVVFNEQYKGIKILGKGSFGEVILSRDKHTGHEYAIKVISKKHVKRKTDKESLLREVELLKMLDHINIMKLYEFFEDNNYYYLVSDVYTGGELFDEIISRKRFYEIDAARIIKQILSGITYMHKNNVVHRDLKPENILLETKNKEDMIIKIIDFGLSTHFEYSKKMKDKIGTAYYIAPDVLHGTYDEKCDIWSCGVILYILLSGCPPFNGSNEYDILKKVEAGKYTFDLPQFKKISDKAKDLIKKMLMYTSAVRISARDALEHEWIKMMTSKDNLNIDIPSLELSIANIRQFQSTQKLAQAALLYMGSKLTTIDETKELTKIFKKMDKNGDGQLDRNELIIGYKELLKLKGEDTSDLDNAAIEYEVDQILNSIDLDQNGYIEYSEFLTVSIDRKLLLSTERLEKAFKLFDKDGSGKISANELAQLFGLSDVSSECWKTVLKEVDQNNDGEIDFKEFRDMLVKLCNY

Sequence of Plasmodium falciparum protein kinase 6 (PK6, PF3D7_1337100) (Q8IDW1 1-305): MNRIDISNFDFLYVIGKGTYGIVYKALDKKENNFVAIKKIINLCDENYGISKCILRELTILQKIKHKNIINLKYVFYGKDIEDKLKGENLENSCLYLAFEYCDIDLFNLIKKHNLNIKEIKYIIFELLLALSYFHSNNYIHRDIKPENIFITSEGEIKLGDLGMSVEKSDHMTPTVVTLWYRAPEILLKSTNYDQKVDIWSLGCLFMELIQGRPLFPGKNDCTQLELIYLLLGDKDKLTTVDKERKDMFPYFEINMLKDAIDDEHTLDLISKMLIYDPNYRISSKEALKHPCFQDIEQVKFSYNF
Sequence of Calcium-dependent protein kinase 1 (Plasmodium falciparum (isolate 3D7)) (P62344 whole entry, looked up): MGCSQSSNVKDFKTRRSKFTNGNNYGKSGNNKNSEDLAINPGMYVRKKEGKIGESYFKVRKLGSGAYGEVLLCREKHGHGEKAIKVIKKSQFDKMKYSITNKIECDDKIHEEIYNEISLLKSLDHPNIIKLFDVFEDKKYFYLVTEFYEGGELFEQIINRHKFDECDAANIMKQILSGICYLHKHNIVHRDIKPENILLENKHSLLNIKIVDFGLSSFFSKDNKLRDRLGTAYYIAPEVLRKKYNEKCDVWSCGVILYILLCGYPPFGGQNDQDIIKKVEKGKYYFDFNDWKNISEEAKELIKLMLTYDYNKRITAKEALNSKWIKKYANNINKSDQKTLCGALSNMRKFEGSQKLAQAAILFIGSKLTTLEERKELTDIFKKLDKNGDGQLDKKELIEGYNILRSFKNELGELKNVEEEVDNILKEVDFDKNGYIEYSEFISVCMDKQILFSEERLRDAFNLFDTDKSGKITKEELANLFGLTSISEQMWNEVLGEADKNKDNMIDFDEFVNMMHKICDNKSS
Sequence of Protein kinase 7 (PK7), Plasmodium falciparum 3D7 (PF3D7_0213400) (Q7YTF7 1-343): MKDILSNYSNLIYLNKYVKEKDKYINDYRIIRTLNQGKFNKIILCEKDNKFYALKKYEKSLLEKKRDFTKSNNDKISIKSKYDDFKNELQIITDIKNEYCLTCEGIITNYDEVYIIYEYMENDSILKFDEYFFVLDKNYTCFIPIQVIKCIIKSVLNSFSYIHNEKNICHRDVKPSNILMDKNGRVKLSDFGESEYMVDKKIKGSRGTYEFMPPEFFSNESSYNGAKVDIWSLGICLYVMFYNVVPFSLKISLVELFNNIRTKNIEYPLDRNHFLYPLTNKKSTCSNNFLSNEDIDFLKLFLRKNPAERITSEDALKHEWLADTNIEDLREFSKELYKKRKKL
Sequence of L-lactate dehydrogenase (Plasmodium falciparum (isolate CDC / Honduras)) (Q27743 whole entry, looked up): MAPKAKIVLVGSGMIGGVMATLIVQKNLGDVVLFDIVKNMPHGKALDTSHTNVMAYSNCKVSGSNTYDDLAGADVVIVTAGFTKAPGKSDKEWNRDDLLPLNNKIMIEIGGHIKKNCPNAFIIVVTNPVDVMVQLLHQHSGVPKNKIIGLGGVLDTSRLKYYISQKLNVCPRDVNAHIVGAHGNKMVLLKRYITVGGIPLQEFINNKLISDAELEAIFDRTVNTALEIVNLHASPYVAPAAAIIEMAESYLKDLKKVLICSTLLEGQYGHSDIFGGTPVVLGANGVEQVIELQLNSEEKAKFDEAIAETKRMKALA

Row | Structure (SMILES) | growth inhibition [1] | inhibition [2] | inhibition [3] | growth inhibition [4] | outcome [5] | outcome [6] | outcome [7] | outcome [8]
1 | O=C(Nc1cccc(CN2CCCN(Cc3ccsc3)CC2)c1)c1ccc(Cl)c(Cl)c1 | 20% | 36% | 4% | 98% (active) | inactive | inactive | inactive | inactive
2 | CC1(C)[C@H]2CC[C@@H](CNc3nc(NCCc4cnc[nH]4)nc(Nc4ccc(Oc5ccccc5)cc4)n3)[C@@H]1C2 | 86% (active) | 2% | 3% | 99% (active) | inactive | inactive | inactive | inactive
3 | CC(C)c1ccc(NC(=O)c2ccc(CN3CCCN(Cc4cccc(O)c4)CC3)cc2)cc1 | 58% (active) | 51% (active) | -4% | 100% (active) | inactive | inactive | inactive | inactive
4 | O=[N+]([O-])c1cnc(Nc2ccccc2O)nc1Nc1ccccc1O | 80% (active) | 24% | -3% | 98% (active) | inactive | inactive | inactive | inactive
5 | N#Cc1ccc(N2CCN(Cc3ccc(-c4ccc(-c5nc6ccc(F)cc6[nH]5)s4)cc3)CC2)nc1 | 78% (active) | 12% | 3% | 100% (active) | inactive | inactive | inactive | inactive
6 | O=C(NCc1ccc(F)cc1)c1cc(Br)cc(N2CCN(c3ccncc3)CC2)c1 | 59% (active) | 36% | -2% | 80% (active) | inactive | inactive | inactive | inactive
7 | CCCN(Cc1nnc(-c2cccs2)o1)C(=O)C1COc2ccccc2O1 (stereo not given) | 49% | 1% | 0% | 87% (active) | inactive | inactive | inactive | inactive
8 | O=C(/C=C/c1ccc(Cl)c(Cl)c1)NCCCCCN1CCC(NC(=O)Nc2cc(F)cc(F)c2)CC1 | 6% | 80% (active) | -3% | 101% (active) | inactive | inactive | inactive | inactive
9 | COc1ccc2c(c1)CC(NCc1ccc(-c3ccc4nc[nH]c4c3)cc1)C2 (stereo not given) | 71% (active) | 30% | 1% | 100% (active) | inactive | inactive | inactive | inactive
10 | c1ccc(CN2CCC(NCc3ccccc3-c3cccc(CNC4CCCC4)c3)CC2)cc1 | 59% (active) | 35% | 6% | 101% (active) | inactive | inactive | inactive | inactive
11 | COc1ccc(NC(=O)CCNc2cc(C)nc(Nc3ccccc3)n2)cc1 | 15% | -9% | -2% | 92% (active) | inactive | inactive | inactive | inactive
12 | NC(N)=Nc1ccc(Cc2ccc(N=C(N)N)cc2)cc1 | 94% (active) | 35% | -1% | 93% (active) | inactive | inactive | inactive | inactive
13 | COc1ccc(NC(=O)c2ccc(OCCCCCCCOc3ccc(C(=O)Nc4ccc(OC)c(N5CCN(C)CC5)c4)cc3)cc2)cc1N1CCN(C)CC1 | 91% (active) | 98% (active) | -5% | 96% (active) | inactive | inactive | inactive | inactive
14 | CN(C)CCc1coc2ccc(C(=O)Nc3ccc(-c4ccc(O)cc4)cc3)cc12 | 40% | 28% | -3% | 101% (active) | inactive | inactive | inactive | inactive
15 | CCCCCN1CCCC(NS(=O)(=O)c2ccc(C(=O)Nc3ccc(C(F)(F)F)cc3)cc2)C1 (stereo not given) | 20% | 41% | 4% | 98% (active) | inactive | inactive | inactive | inactive
16 | CC(C)CNCc1cccc(-c2cccc(CN(CCCN3CCN(C)CC3)C(=O)CCC3CCCC3)c2)c1 | 96% (active) | 45% | -7% | 100% (active) | inactive | inactive | inactive | inactive
17 | CC(=O)Nc1ncc(C(=O)Nc2cccc(-c3ccc(-c4nc5ccc(F)cc5[nH]4)cc3)c2)s1 | 78% (active) | 18% | 4% | 94% (active) | inactive | inactive | inactive | inactive
18 | Cc1ccc2oc3cc(-c4nn[nH]n4)ccc3c(=O)c2c1 | 96% (active) | 2% | -6% | 97% (active) | inactive | inactive | inactive | inactive
19 | COc1cc2nc(N(C)C)nc(Nc3ccc(OCc4ccccc4)cc3)c2cc1OC | 101% (active) | 91% (active) | -8% | 100% (active) | inactive | inactive | inactive | inactive
20 | N#Cc1ccc(-c2ccc(C(=O)NC3CCN(CCN4CCc5c(cccc5C(F)(F)F)C4)CC3)cc2)cc1 | 51% (active) | 40% | -1% | 98% (active) | inactive | inactive | inactive | inactive
